# Shown is part of a subset that was picked to be rich in hits.
# Chlamy TAG – increases triacylglycerol in Chlamydomonas reinhardtii | 44,000 tested, 0.84% active | Chlamydomonas reinhardtii TAG, Nile Red fluorescence, 72 h | calls only at 10 µM (by protocol); call rule not given here;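 further: hits raise Nile Red signal meaning more stored TAG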
# * marks the source's active call; other numbers are inactive results; i = inactive; + = active, no number.
SMILES,Chlamy TAG
Cc1cc(C)c(NC(=O)c2ccc(C(C)(C)C)cc2)c(C)c1,i
COc1ccc(CNC(=O)CSc2nnc(-c3cccc(OC)c3)n2C)cc1,i
Cc1ccc(C)c(N2CCN(C3CCCCCC3)CC2)c1,+
O=C(CN1CCN(c2ccc(F)cc2)CC1)Nc1ccccn1,i
CCC(=O)Nc1cc(Cl)c(Cl)cc1Cl,i
COc1ccc(CN2CCN(Cc3ccc(OC)c(OC)c3)CC2)cc1,i
Cc1ccc(Cl)c(OCCN(C)C)c1,i
C=CCn1c(SC)nc(O)c(Cc2ccccc2)c1=O,i
COc1cc(Cl)c(S(=O)(=O)N2CCN(C)CC2)cc1Cl,i
COc1cc(CN2CCN(c3ccc([N+](=O)[O-])cc3)CC2)cc(Br)c1O,i
O=C(Nc1ccc2nc(-c3ccccn3)c(-c3ccccn3)nc2c1)N1CCCC1,i
C=CCc1cccc(OC)c1OCCCN1CCN(C)CC1,i
Cc1ccc(OCCn2ccnc2)c(Cl)c1,i
O=C(O)C1C2C=CC(O2)C1C(=O)Nc1ccccc1F (stereo unspecified),+
O=C(c1ccccc1)C(Sc1nnc2sc3ccccc3n12)c1ccccc1 (stereo unspecified),i
CC(=O)c1ccc(NS(=O)(=O)c2ccc(Cl)c(C(=O)Nc3ccccc3)c2)cc1,i
CCN(Cc1ccccc1)C(=O)C1CCN(CC2CC=CCC2)CC1 (stereo unspecified),i
Cc1onc(-c2ccccc2)c1C(=O)Nc1nnc(C2CCCCC2)s1,i
NC(=O)c1cc(-c2ccccc2)sc1NC(=O)c1ccc(OC(F)F)cc1,+
Cc1cc(C)c(NC(=O)COc2ccccc2[N+](=O)[O-])c(C)c1,+
Cc1ccc(-c2csc(/C(C#N)=C/Nc3ccc([N+](=O)[O-])cc3)n2)cc1,i
Cc1ccc2nc(NC(=O)C3CC3)sc2c1,+
COc1ccc(S(=O)(=O)NCCSCc2ccccc2C)cc1OC,i
O=C(NCc1ccc2c(c1)OCO2)c1sc2ccccc2c1Cl,i
Cc1ccc([N+](=O)[O-])c(OCCSc2nnnn2-c2ccccc2)c1,i
SMILES,Chlamy TAG
CCc1nnc(NC(=O)c2cc(OC)c(OC)c(OC)c2)s1,i
Cc1cc(Nc2cccc([N+](=O)[O-])c2)nc(-c2ccccc2O)n1,i
O=C(c1ccc2nc(N3C(=O)c4ccccc4C3=O)sc2c1)N1CCN(c2ccccn2)CC1,i
Cc1cc(Br)ccc1OCCCCN1CCOCC1,i
C=CCn1c(C2CC(=O)N(c3ccccc3)C2)nc2ccccc21 (stereo unspecified),i
CN(C)S(=O)(=O)Nc1cnc2ccccc2c1,i
CCOC(=O)N1CCN(Cc2ccc(OC)c(C)c2C)CC1,i
Cc1cc(C)c(OCCCCN2CCNCC2)c(C)c1,+
O=C(Nc1ccc2c(c1)OCO2)c1c(F)c(F)c(F)c(F)c1F,+
Cc1ccc(C(=O)N2CCN(C)CC2)cc1,i
c1ccc(OCCCN2CCCCC2)cc1,i
Cc1ccc(NC(=O)c2cccs2)cc1F,i
OC1CCC2CC1CCC2O (stereo unspecified),i
COc1ccccc1N1CCN(C2CCC(C)CC2)CC1 (stereo unspecified),i
CC(=O)C1=C(O)C(=O)N(C)C1c1ccc(F)cc1 (stereo unspecified),i
O=C(NCc1ccccn1)c1cc(-c2ccc3c(c2)OCO3)nc2ccccc12,i
O=[N+]([O-])c1ccccc1CN1CCN(CC2CC=CCC2)CC1 (stereo unspecified),i
O=[N+]([O-])c1ccccc1S(=O)(=O)N1CCN(Cc2ccccn2)CC1,i
Cc1ccc(C(=O)Nc2cc(C)on2)cc1,i
COc1ccc(NC(=O)c2ccc(C(=O)c3ccccc3)cc2)cc1,i
COc1cc(NC(=O)CSCc2ccccc2)c(C(=O)O)cc1OC,i
CC(C)(C)NC(=O)CN(Cc1ccccc1)S(=O)(=O)c1ccc(F)cc1,i
CCOc1ccccc1C(=O)NC1CCC(NC(=O)c2ccccc2OCC)CC1 (stereo unspecified),i
COc1cc(C(=O)Nc2cccc(F)c2)cc(OC)c1OC,i
C=CCc1cc(C)ccc1OCCCCN1CCOCC1,i
SMILES,Chlamy TAG
Cc1ccc(C(=O)N2CCC(C(=O)O)CC2)cc1,i
CC(C(=O)NC1CCCCCC1)N(c1ccccc1)S(C)(=O)=O (stereo unspecified),i
Cc1ccccc1OCCCCN1CCOCC1,+
O=S(=O)(c1ccc(F)cc1)c1ccc(F)cc1,i
Brc1ccc(OCCCn2ccnc2)cc1,i
Cc1cc(Cl)c(OCCOCCN2CCNCC2)c(Cl)c1,i
c1ccc(CN2CCN(Cc3ccco3)CC2)nc1,i
c1coc(CN2CCN(Cc3ccncc3)CC2)c1,i
CCC(=O)c1ccc(N2CCN(C(C)=O)CC2)c(F)c1,i
CCOc1ccc(C(=O)Nc2ccccc2F)cc1[N+](=O)[O-],i
C=CCNCC(=O)NC12CC3CC(CC(C3)C1)C2,+
CC(=O)N1CCN(C2CCCCCC2)CC1,i
Fc1ccccc1N1CCN(C/C=C/c2ccccc2)CC1,i
COc1ccc(CN2CCN(C/C=C/c3ccccc3)CC2)cc1,+
COc1cccc(N(CC(=O)Nc2cccc(C(C)=O)c2)S(=O)(=O)c2ccccc2)c1,i
COc1ccc(CNCc2ccc(C)cc2)c(OC)c1,+
Cc1cc(NC(=O)c2ccc(-c3ccccc3)cc2)no1,i
CC(C)NC(=O)c1ccccc1NC(=O)c1ccc(F)cc1,i
CC(=O)Nc1ccc(NC(=O)COc2ccc(C)c(C)c2)cc1,i
CN(C)CCCOc1ccc(Cl)cc1Br,i
O=C(c1ccc([N+](=O)[O-])cc1)N1CCN(CC2CC3C=CC2C3)CC1 (stereo unspecified),+
CN(CC(=O)NC1CCCC1)S(=O)(=O)c1ccc(Br)cc1,i
COc1ccc(OCCCN2CCCC(C)C2)cc1 (stereo unspecified),+
Cc1c(NC(=O)COc2ccc(Br)cc2)cccc1[N+](=O)[O-],+
CC(C)(C)c1csc(NC(=O)c2ccc(N3CCOCC3)c([N+](=O)[O-])c2)n1,+
SMILES,Chlamy TAG
CC1CN(CC(O)COc2ccc(C(C)(C)C)cc2)CC(C)O1 (stereo unspecified),+
COc1cc2c(cc1OC)CN(Cc1ccc(N(C)C)cc1)CC2,i
C=C(C)CN(CC)C(=O)C1CCN(Cc2cc(OC)c(OC)c(OC)c2)CC1,i
CC(C)CC(=O)N1CCN(Cc2ccc(F)cc2)CC1,i
Cc1c(C(=O)Nc2ccc(F)c(F)c2)cccc1[N+](=O)[O-],+
O=C(c1ccccc1)c1ccc(OCCCCn2ccnc2)cc1,+
O=C(c1ccc([N+](=O)[O-])cc1)N1CCN(CCO)CC1,i
Cn1c(SCC(=O)NCc2ccccc2)nnc1-c1ccc(NC(=O)c2ccccc2F)cc1,i
CC(=O)C1=C(O)C(=O)N(CCCN2CCOCC2)C1c1cccc([N+](=O)[O-])c1 (stereo unspecified),i
COc1ccccc1NC(=O)N1CCN(c2ccccn2)CC1,+
CCOc1ccccc1C(=O)Nc1cc(OC)c(Cl)cc1OC,i
Cc1ccc(C(=O)Nc2ccccc2C(=O)NC(C)C)cc1[N+](=O)[O-],+
CCOc1ccc(N(CC(=O)N2CCOCC2)S(C)(=O)=O)cc1,i
CCOc1cccc(OCCN2CCCC2)c1,i
CCCCN(Cc1ccccc1)Cc1ccc([N+](=O)[O-])s1,i
COc1cc2c(cc1OC)CN(Cc1ccc([N+](=O)[O-])cc1)CC2,i
CCn1c(=O)c(C(=O)NCC2CCCO2)c(O)c2ccccc21 (stereo unspecified),i
